Rows were chosen to be rich in hits. Some 3.5% of all compounds tested hit in one or more screens of this group.
TEAD-YAP block: TEAD-YAP interaction inhibition, primary screen, TEAD-YAP interaction inhibitor project, luminescence, HEK-TIYL cells. inhibition, % at 9.12 µM. TEAD-Gal4/YAP UAS-luciferase luminescence. 1.4% of 640,000 active. AID 1259422, 2018; in the data active = inhibition above about 32%
GPR151 activ: activators of human GPR151, primary screen, cell-based, PathHunter beta-arrestin, luminescence; G-protein coupled receptor 151 (Homo sapiens), Q8TDV0; activation, % at 11.2 µM; PathHunter beta-arrestin GPR151 cells; AID 1508602, 2020; 1% of 650,000 active; in the data active = activation above about 4.9%
Target sequence (Q8TDV0 whole entry, looked up): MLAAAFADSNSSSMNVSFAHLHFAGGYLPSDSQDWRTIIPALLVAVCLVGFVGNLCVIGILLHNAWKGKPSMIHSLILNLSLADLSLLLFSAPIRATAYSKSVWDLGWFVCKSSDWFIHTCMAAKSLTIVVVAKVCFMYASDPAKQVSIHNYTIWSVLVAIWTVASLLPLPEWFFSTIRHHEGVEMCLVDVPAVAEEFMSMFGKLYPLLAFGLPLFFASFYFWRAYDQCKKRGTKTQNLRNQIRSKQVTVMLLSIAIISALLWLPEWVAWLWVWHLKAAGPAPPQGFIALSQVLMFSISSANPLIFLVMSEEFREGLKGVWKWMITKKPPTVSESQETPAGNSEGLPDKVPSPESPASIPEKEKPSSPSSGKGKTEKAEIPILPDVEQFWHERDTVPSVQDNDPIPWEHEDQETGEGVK
MITF inh: MITF inhibitors, primary screen, biochemical, AlphaScreen, human. AID 1259374, 2018. inhibition, % at 2.6 µM. AlphaScreen MITF homodimerization, bead proximity signal. 0.91% of 650,000 active. Microphthalmia-associated transcription factor (Homo sapiens), O75030; in the data active = inhibition above about 50%
FBW7 activator: FBW7 E3 ligase activators, primary screen, biochemical, AlphaScreen, human. F-box/WD repeat-containing protein 7 (Homo sapiens), Q969H0. AlphaScreen FBW7–phospho-cyclin E peptide binding, activator screen. normalized activity (activation), % at 26.1 µM. 0.13% of 650,000 active. AID 1259310, 2017; in the data active = normalized activity above about 1.9%;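 note: purified mutant Fbw7 with reduced substrate affinity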
MITF inh conf: MITF inhibitors, retest of hits, confirmation, biochemical, AlphaScreen, triplicate; shares compounds with MITF inh; AlphaScreen MITF homodimerization, biotin/His-MITF beads; inhibition, % at 2.6 µM; 16% of 4,700 active; AID 1259372, 2018;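 active = inhibition above a cutoff derived from the DMSO control wells, cut at about 28% in these data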;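 note: inhibitors lower the bead chemiluminescence by keeping MITF from dimerizing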
AS interf DR: AlphaScreen optical interference compounds, dose response, counter-screen, biochemical, HTS; AID 1259373, 2018; shares compounds with MITF inh; AlphaScreen optical interference counterscreen, cell-free; 6% of 480 active; IC50, µM; call rule not given here
AS interf ctr: AlphaScreen optical interference compounds, counter-screen for MITF inhibitor project, biochemical, triplicate. shares compounds with MITF inh. LysRS AlphaScreen counterscreen, signal interference. inhibition, % at 2.6 µM. 7.6% of 4,700 active;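 active = inhibition above a cutoff derived from the DMSO control wells, cut at about 30% in these data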
Of the large screens only hits and unclear results are named; the others gave an inactive call (follow-up assays come after a bar, where shown); ! = repeats disagree.

COc1ccc(C2NC(=O)NC(C)=C2C(=O)Nc2ccc(C)cc2)cc1OC (centres undefined)	none
N#CCn1nc(C(=O)O)c2ccccc2c1=O	none
O=c1[nH]c(CN(CCO)Cc2nc3sccc3c(=O)[nH]2)nc2sccc12	MITF inh 78.1 | MITF inh conf 46.5 | AS interf ctr 100.3
CCN1CCN(CCCOc2ccc(C)cc2I)CC1	MITF inh 57 | MITF inh conf inactive | AS interf ctr inactive
COc1ccc(C2=NN(C(=O)c3cccs3)C(c3ccccc3F)C2)cc1OC (centres undefined)	none
CCOC(=O)N1CCC(N2C(=O)c3ccc(C(=O)Nc4cccc(F)c4)cc3C2=O)CC1	none
COc1ccc(Cl)cc1NC(=O)c1ccc(C(=O)Nc2cc(Cl)ccc2OC)cc1	none
CCOC(=O)C1(Cc2ccccc2C(F)(F)F)CCN(C(=O)Cc2nonc2C)CC1	none
CS(=O)(=O)N(CC(=O)Nc1cccc(F)c1)c1ccc2c(c1)OCO2	MITF inh 64 | MITF inh conf inactive | AS interf ctr inactive
Cc1cc(C(=O)NC(CC(C)C)C(=O)O)cc(C)c1[N+](=O)[O-] (centres undefined)	none
COc1ccc2c(c1)CC(C(=O)Nc1ccc(-c3cn[nH]c3)cc1C(=O)N(C)OC)CO2 (centres undefined)	MITF inh 51 | MITF inh conf 51 | AS interf DR inactive | AS interf ctr inactive
CN(CCOC(=O)/C=C/c1ccco1)Cc1ccccc1	MITF inh 67.5 | MITF inh conf 62.5 | AS interf ctr inactive
CCOC(=O)N1CCN(c2nnnn2-c2ccccc2)CC1	none
Cc1ccc(-n2c(N)c(C(=O)O)c3nc4ccccc4nc32)cc1C	none
Fc1ccc(-c2cc(N3CCN(c4ccccn4)CC3)nc(-c3cccnc3)n2)cc1	MITF inh 73.2 | MITF inh conf inactive | AS interf ctr inactive
CN(C)CCNC(=S)N1CCN(S(=O)(=O)c2ccccc2[N+](=O)[O-])CC1	MITF inh 73 | MITF inh conf inactive | AS interf ctr inactive
C=CCc1ccccc1OCCOCCN1CCCCC1	MITF inh 79 | MITF inh conf inactive | AS interf ctr inactive
Cc1ccc(C(C)C)cc1OCCCCN1CCOCC1	MITF inh 78.9 | MITF inh conf inactive | AS interf ctr inactive
COc1ccccc1NC(=S)NCCCn1ccnc1	MITF inh 78.5 | MITF inh conf inactive | AS interf ctr inactive
C=CCc1ccc(OCCOCCNC(C)CC)c(OC)c1 (centres undefined)	MITF inh 77 | MITF inh conf inactive | AS interf ctr inactive
CC(C)NC(=O)Cn1nc2c3ccccc3nc(C3CC3)n2c1=O	none
O=C(CNCc1cccnc1)Nc1ccc(C2CCCCC2)cc1	MITF inh 59 | MITF inh conf inactive | AS interf ctr inactive
CCNC(=O)/C(C#N)=C/c1ccc(Cl)c(Cl)c1	MITF inh 53.4 | MITF inh conf inactive | AS interf ctr inactive
Cc1ccc2nsnc2c1NC(=O)/C=C/c1cccc([N+](=O)[O-])c1	none
O=C(NCCc1ccccc1)C1CCN(Cc2cccnc2)CC1	MITF inh 51 | MITF inh conf inactive | AS interf ctr inactive
Cc1c(NC(=O)C(C)OC(=O)c2cc3c(s2)CCC3)c(=O)n(-c2ccccc2)n1C (centres undefined)	MITF inh 80.3 | MITF inh conf 80.2 | AS interf DR inactive | AS interf ctr inactive
c1ccc(OCc2nnc3sc(-c4cccnc4)nn23)cc1	MITF inh 64 | MITF inh conf inactive | AS interf ctr inactive
CC(=O)Nc1ccc(NC(=O)C(C)SCc2ccccc2)cc1 (centres undefined)	none
O=C(Nc1cc(F)ccc1F)c1ccccc1I	none
Cc1nc(CC(=O)NCC2Cc3cccc(-c4ccc(C(N)=O)cc4)c3O2)cs1 (centres undefined)	none
CCNc1nc(Oc2ccc(=O)[nH]n2)nc(SC)n1	none
COc1ccccc1NS(=O)(=O)c1cccc(NC(=O)NC2(C(F)(F)F)Oc3ccc(Cl)cc3O2)c1 (centres undefined)	MITF inh 68 | MITF inh conf inactive | AS interf ctr inactive
O=C(N/N=C\c1cccc([N+](=O)[O-])c1)c1cnccn1	MITF inh 65.5 | MITF inh conf inactive | AS interf ctr inactive
OCCN1CCN(c2ncnc3c2cnn3-c2ccc(F)cc2)CC1	none
COC(=O)c1ccc(NC(=O)CN2CCN(Cc3nc4ccccc4n3C)CC2)cc1	MITF inh 70 | MITF inh conf inactive | AS interf ctr inactive
COC(=O)c1ccccc1OCCCOc1cccc2cccnc12	MITF inh 67.9 | MITF inh conf inactive | AS interf ctr inactive
O=[N+]([O-])c1cc(CN2CCCCC2)c2cccnc2c1O	MITF inh 112 | MITF inh conf 106 | AS interf ctr 100
N#Cc1cc2cc3c(cc2nc1SCC(=O)Nc1ccccc1)OCCO3	none
COC(=O)c1c(NC(=O)c2ccc([N+](=O)[O-])cc2)sc(C(=O)Nc2ccccc2)c1C	none
CCOC(=O)c1ccc(NC(=O)CCOc2ccccc2)cc1	MITF inh 75 | MITF inh conf inactive | AS interf ctr inactive
COC(=O)C(C)CN1CCN(Cc2ccccc2)CC1 (centres undefined)	MITF inh 78 | MITF inh conf inactive | AS interf ctr inactive
C=CCc1ccc(OCCOCCN2CCN(CC)CC2)c(OC)c1	MITF inh 65 | MITF inh conf inactive | AS interf ctr inactive
CCOc1ccc(C(=O)NCC2(c3cccs3)CC2)cc1	MITF inh 51.8 | MITF inh conf inactive | AS interf ctr inactive
N#Cc1nc(-c2ccccc2)oc1NCCCn1ccnc1	none
NS(=O)(=O)c1ccc(CCNC(=O)C(=O)Nc2ccc3c(c2)OCCO3)cc1	none
COc1ccc(-c2nc(SCC(=O)Nc3ccc4ccccc4c3)n[nH]2)cc1	none
Brc1ccc(CN2CCN(Cc3ccco3)CC2)cc1	MITF inh 86 | MITF inh conf inactive | AS interf ctr inactive
CCc1ccccc1NC1=NS(=O)(=O)C(c2ccc(C)cc2)=C1C	none
COc1cc(CN2CCN(Cc3ccccc3Br)CC2)cc2c1OCO2	MITF inh 73 | MITF inh conf inactive | AS interf ctr inactive
O=S(=O)(N=Nc1c(O)[nH]c2ccccc12)C1C=CC=CC1 (centres undefined)	none
COc1ccc(-c2cc(C(=O)O)c3ccccc3n2)cc1	none
Cn1cccc1CN1CCN(S(C)(=O)=O)CC1	none
O=C1c2cccc3cccc(c23)C(=O)N1CCN(C(=O)c1cc(Cl)cc(Cl)c1)c1ccccc1	none
Cc1nn(-c2ccccc2)c2sc(C(=O)Nc3ccc(Cl)cc3)cc12	none
CCOC(=O)N1CCN(C(=O)CN2CCC(Cn3cnc4ccccc43)CC2)CC1	MITF inh 76.0 | MITF inh conf inactive | AS interf ctr inactive
CC1CCN(c2ccc(-c3ccc(NS(C)(=O)=O)cc3)nn2)CC1	none
Cc1c(C(=O)N2CCCC2)sc2ncn(CC(=O)N3CCCCC3C)c(=O)c12 (centres undefined)	none

Bioassay records deposited in PubChem by The Scripps Research Institute Molecular Screening Center.
